# An excerpt weighted towards active compounds, which were near 3.6% of everything screened.
# hDAT+cocaine – changed hDAT dopamine uptake under cocaine IC80, either direction, primary screen, cocaine antagonist project, cell-based, LLC-PK1 hDAT, [14C]-dopamine uptake, MLSMR; Sodium-dependent dopamine transporter (Homo sapiens), Q01959; 110,000 compounds, 1.3% hits; LLC-PK1 hDAT cells, [14C]-dopamine uptake with cocaine IC80; actives deviate in either direction; B-score at 10 µM; AID 449768, 2010;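 active = Z score or B-score, a plate-position-corrected score, falls beyond the plate's 99.7% confidence bounds, in either direction; inactive = both scores lie inside the 99.7% bounds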
# Target sequence (Q01959 whole entry, looked up): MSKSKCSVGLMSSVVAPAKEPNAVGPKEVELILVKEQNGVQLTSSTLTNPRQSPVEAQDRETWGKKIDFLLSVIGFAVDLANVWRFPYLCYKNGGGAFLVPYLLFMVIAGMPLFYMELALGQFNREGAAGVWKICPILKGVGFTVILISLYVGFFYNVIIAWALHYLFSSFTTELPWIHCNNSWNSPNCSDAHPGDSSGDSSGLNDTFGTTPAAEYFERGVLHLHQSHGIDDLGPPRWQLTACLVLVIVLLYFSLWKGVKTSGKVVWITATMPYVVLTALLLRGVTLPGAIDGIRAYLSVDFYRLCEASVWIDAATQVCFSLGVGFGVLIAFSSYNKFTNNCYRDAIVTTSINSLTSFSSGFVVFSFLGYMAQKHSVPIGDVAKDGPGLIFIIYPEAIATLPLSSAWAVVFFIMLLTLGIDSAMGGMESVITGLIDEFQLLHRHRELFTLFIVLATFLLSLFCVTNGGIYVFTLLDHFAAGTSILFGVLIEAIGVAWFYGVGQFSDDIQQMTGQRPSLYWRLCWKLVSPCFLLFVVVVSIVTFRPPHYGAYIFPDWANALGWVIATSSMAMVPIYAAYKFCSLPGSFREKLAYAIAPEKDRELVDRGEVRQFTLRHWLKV
# bCat KO growth – primary screen for growth suppressors in beta-catenin knockout HCT116 cells (colon tumor, human) | viability, % at 10 µM | HCT116 beta-catenin knockout viability, CellTiter-Glo, 60 h; active compounds read low | AID 818, 2007 | 140,000 compounds, 1.5% hits;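 active = viability at or under a set limit, the compound median less 4 SD, cut at about 6% in these data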
# WT yeast gro inh – growth inhibition of WT strain, primary screen, mitochondrial fusion inhibitor project, WT and mutant strains, chemical genetic; mitochondrial fusion phenotypic screen; inhibition, % at 10 µM; 190,000 compounds, 2.1% hits; in the data active = inhibition above about 58%; tested in S. cerevisiae
# PTEN del growth – growth suppression of PTEN-null HCT116, primary screen, cell-based, CellTiter-Glo; HCT116 PTEN-null viability, 60 h; active compounds read low; viability, % at 10 µM; 140,000 compounds, 1.2% hits; AID 827, 2007;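 active = viability at or below a set limit, 4 SD under the median of all tested compounds, cut at about 3.7% in these data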;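 note: PTEN knockout HCT116 line with beta catenin targeted HCT116 as companion control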
# Numbers stand for hits; - = inactive; . = not tested or not shown.
SMILES,hDAT+cocaine,bCat KO growth,WT yeast gro inh,PTEN del growth
O=C(CSc1nc2ccccc2s1)CSc1nc2ccccc2s1,-,-,-,-
COC(=O)C(N)CCCCN (centres undefined),-,.,.,.
CCNC(=S)N1CCC(n2cnc3ccccc32)CC1,.,.,-,.
c1ccc(-c2nc(CSc3nnnn3-c3ccccc3)cs2)cc1,-,-,-,-
CS(=O)(=O)N(CC(=O)NCc1ccc2c(c1)OCO2)c1cccc(Cl)c1,.,.,-,.
O=C(c1cccc(COc2ccc(Cl)cc2Cl)c1)N1CCN(c2ccccn2)CC1,-,-,77.1,-
CC(CNC(=O)c1ccc2c(c1)OCO2)c1ccc([N+](=O)[O-])cc1 (centres undefined),.,.,-,.
O=C(NCc1cccs1)c1ccc([N+](=O)[O-])cc1Cl,.,-,-,-
COc1ccc(-c2noc(CN(C(=O)c3cccs3)C(C)C)n2)cc1,-,-,-,-
O=C(Nc1cccc(F)c1)c1ccc(-c2ccccc2Cl)o1,-,-,77,-
COc1ccccc1N(CC(O)COc1c(C)cc(C)cc1C)S(=O)(=O)c1ccccc1 (centres undefined),.,-,61,-
CCOC(=O)C1=C(C)n2c(s/c(=C/c3cccc([N+](=O)[O-])c3)c2=O)=NC1c1ccc(O)c(OC)c1 (centres undefined),-,1.9,70,-
Cc1ccc(C)c2[nH]c(=O)c(CN(CCN3CCCC3)C(=O)Nc3cccc(Cl)c3)cc12,-,3.0,-,1.8
Cn1c(Cn2c(C(F)(F)F)nc3ccccc32)nc2ccccc21,-,-,-,-
O=C1c2cccnc2Oc2ccc(Cl)cc2N1Cc1ccc(F)cc1,.,-,-,-
CCN(CC)S(=O)(=O)c1cc(C(=O)c2nccn2C)ccc1Cl,.,.,-,.
CN1/C(=C\C(=O)CSc2nnc(NCc3ccccc3)s2)C(C)(C)c2ccccc21,.,-,-,-
CCOC(=O)C1=C(C)NC(=O)NC1c1ccoc1 (centres undefined),-,-,-,.
COc1cc2c(cc1OC)C(SC)=NC(C)(C)C2,-,2.2,-,-
O=C(OC(c1ccccc1)c1nccc2ccccc12)c1cccc([N+](=O)[O-])c1 (centres undefined),.,-,67,-
O=C(COC(=O)c1ccc([N+](=O)[O-])s1)NCc1ccccc1,.,-,-,-
Nc1c(C(=O)N2CCCCC2)sc(=S)n1-c1ccccc1,2.7,-,-,-
COc1ccc(OCc2cccc(C(=O)Nc3ccc(CN4CCCCC4)cc3)c2)cc1,.,-,-,-
CCN(CC)CCNC(=O)Cn1c(-c2ccccn2)nc2ccccc21,-,-,61,-
CC1=C(C(=O)OCc2ccccc2)C(c2ccc(-c3ccccc3)cc2)NC(=O)N1CCCC(=O)O (centres undefined),-,.,.,.
SMILES,hDAT+cocaine,bCat KO growth,WT yeast gro inh,PTEN del growth
COc1ccc(CNC(=O)c2ccc(N3CCC4(CC3)CC(c3ccc(Cl)cc3)=NO4)c(N)c2)cc1,-,.,.,.
O=C1/C(=C/Nc2ccc3c(c2)OCO3)CCc2ccccc21,-,-,62.5,-
C=CCn1c(SCCOc2ccc(OC)cc2)nnc1C(C)NC(=O)Cc1ccc(OC)cc1 (centres undefined),-,-,-,-
O=C(Cc1coc(-c2ccc(F)cc2)n1)NCc1ccccc1,-,-,-,-
CCC(Sc1nnnn1-c1ccccc1)C(=O)NC(C)c1ccccc1 (centres undefined),-,-,-,-
COCCNC(=O)CNC(=O)c1nn(-c2ccc(OC)c(Cl)c2)c(=O)c2ccccc12,-6.8,-,-,-
CSc1nc2c(c(=O)[nH]1)C(c1cccc(Cl)c1)CC(=O)N2 (centres undefined),.,.,-,.
CN(CCCC(=O)NCc1ccco1)S(=O)(=O)c1ccccc1,-,-,60,-
Cc1ccc(C(=O)/C=C/c2ccc(Br)cc2)o1,-,2.2,-,1.4
O=C(O)CCn1c2c(c3ccccc31)CCCC2,-,-,-,-
NNC(=O)C1CC1c1ccc(Cl)cc1 (centres undefined),.,-,-,-
CC(=O)Cc1nsc(NC(=O)c2ccc(-c3cc(Cl)ccc3Cl)o2)n1,.,.,71,.
CCC(=O)N[C@@H]1CC(C(C)(C)NC(=O)CC)CC=C1C (some centres undefined),-9.91,-,-,-
CCOC(=O)C1=C(NC(=S)NC(=O)c2ccccc2)c2ccccc2CC1C(C)C (centres undefined),-,-,78,-
COc1ccc(S(=O)(=O)n2nc(OC(C)=O)cc2N(C(C)=O)C(C)=O)cc1,-,.,-,.
COc1cc(NC(=O)COc2ccccc2)c(OC)cc1NC(C)=O,.,.,-,.
CC(=O)Oc1cc2oc(=O)c3c(c2cc1Cl)CCC3,5.6,-,-,-
O=C(COC(=O)C1CCN(C(=O)Nc2ccccc2)CC1)NCC(F)(F)F,.,.,-,.
CC(C)n1nc(C(=O)OCn2nnc3ccccc3c2=O)c2ccccc2c1=O,.,-,-,-
NC(=O)c1ccc(/C=N/O)nc1,.,.,-,.
C[C@H]1O[C@@H](O[C@H]2[C@@H](O)C[C@H](O[C@H]3[C@@H](O)C[C@H](O[C@H]4CC[C@@]5(C)[C@H](CC[C@@H]6[C@@H]5C[C@@H](O)[C@]5(C)[C@@H](C7=CC(=O)OC7)CC[C@]65O)C4)O[C@@H]3C)O[C@@H]2C)C[C@H](O)[C@@H]1O,-6.2,-,-,-
COc1ccc(CNC(=S)NC(C)CCc2ccccc2)cc1 (centres undefined),.,.,71.2,.
CC(C)CCNC(=S)Nc1ccc(Br)cc1,.,-,68,-
O=[N+]([O-])c1cc(S(=O)(=O)C(F)(F)F)ccc1Sc1nc2ccccc2[nH]1,-,1.5,-,1.3
CC(OC(=O)c1cccnc1Cl)C(=O)Nc1ccc(S(N)(=O)=O)cc1 (centres undefined),.,.,-,.
SMILES,hDAT+cocaine,bCat KO growth,WT yeast gro inh,PTEN del growth
COc1ccc(-c2n[nH]c(C(F)(F)F)c2-c2cc3ccccc3o2)c(O)c1,-,-,94,-
CCSc1nnc(NC(=O)[C@@H](NC(=O)c2cc(OC)cc(OC)c2)C(C)C)s1,.,.,-,.
COc1ccc(N/C(N)=N/c2nc(CSc3ccc(C)cc3)cc(=O)[nH]2)cc1,.,-,80,-
CCc1ccccc1NC(=O)c1ccc(CN2CCC(Cc3ccccc3)CC2)cc1,-6.9,-,-,-
O=C(Nc1ccn(Cc2ccccc2F)n1)c1ccc(COc2ccccc2Cl)cc1,.,5.9,-,-
COc1ccc(Br)cc1CN(C)CC(=O)Nc1ccccc1Cl,.,-,67.1,-
C=C(C)c1cccc(C(C)(C)NC(=O)N2CCN(CC(N)=O)CC2)c1,0.949,-,-,-
COc1cc(C(=O)c2c(C)c(CCC#N)n3ccccc23)cc(OC)c1OC,.,.,-,.
COc1ccc([N+](=O)[O-])cc1NC(=S)NC(NC(=O)Cc1ccc(OC)c(OC)c1)C(Cl)(Cl)Cl (centres undefined),-,4.9,-,-
O=C(NC(=S)Nc1ccccc1N1CCCC1)c1ccc(F)cc1,.,.,-,.
CC(C)n1nc(Cc2cccc3ccccc23)c(C#N)c1N,-,.,.,.
Cc1ccccc1NC(=S)Nc1cccc2cnccc12,.,.,-,.
O=C(NCc1cccnc1)/C(=C/c1ccc(-c2ccc(Cl)cc2)o1)S(=O)(=O)c1ccccc1,-,1.7,-,1.3
COc1ccc(C2C(C#N)=C(C)NC3=C2S(=O)(=O)c2ccccc23)cc1 (centres undefined),-,-,58,-
COc1ccc(-n2nc(C(=O)NCC(=O)NCc3ccco3)c3ccccc3c2=O)cc1Cl,-,-,-,-
Cn1nc(C(F)(F)F)c2cc(C(=O)Nc3ccc(F)cc3F)sc21,-,-,-,-
CCC(C(=O)Nc1ncc(C)s1)c1ccccc1 (centres undefined),.,.,-,.
COC(=O)c1cc(C(=O)N2CCOCC2)cc([N+](=O)[O-])c1,.,.,-,.

# High-throughput results from PubChem BioAssay.
